Screens from PubChem BioAssay.
Shown are actives, neighbours in structure and some others; about 1.7% of the full set was active somewhere.
GLP1R cytotox: qHTS of GLP-1 Receptor Inverse Agonists: Cytotox Screen; HEK293 cAMP-luciferase reporter cells, luminescence, 24 h; Potency, µM (top dose mostly 38.3 µM), most hits filed as inhibitors; 0.13% of 410,000 active; AID 624418, 2012;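 further: loss of luciferase light is scored as toxicity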
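A 23 nL compound transfer followed 12 hours of cell culture at 37 deg C; exposure then lasted 24 hr. Luciferase assay detection reagent was dispensed and plates read for luminescence after a 12 min room-temperature wait.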
PTHR1 agonist: qHTS for PTHR1 Agonists: Primary Screen; Parathyroid hormone/parathyroid hormone-related peptide receptor (Homo sapiens), Q03431; HEK293 GP2 PTHR1 cells, GloSensor cAMP luminescence, 1 h; Potency, µM (highest dose often 115 µM), actives largely listed as activators; 0.075% of 410,000 active; AID 743266, 2014; further: nearly all actives have a fitted effect of over 55% in size
Target sequence (Q03431 whole entry, looked up): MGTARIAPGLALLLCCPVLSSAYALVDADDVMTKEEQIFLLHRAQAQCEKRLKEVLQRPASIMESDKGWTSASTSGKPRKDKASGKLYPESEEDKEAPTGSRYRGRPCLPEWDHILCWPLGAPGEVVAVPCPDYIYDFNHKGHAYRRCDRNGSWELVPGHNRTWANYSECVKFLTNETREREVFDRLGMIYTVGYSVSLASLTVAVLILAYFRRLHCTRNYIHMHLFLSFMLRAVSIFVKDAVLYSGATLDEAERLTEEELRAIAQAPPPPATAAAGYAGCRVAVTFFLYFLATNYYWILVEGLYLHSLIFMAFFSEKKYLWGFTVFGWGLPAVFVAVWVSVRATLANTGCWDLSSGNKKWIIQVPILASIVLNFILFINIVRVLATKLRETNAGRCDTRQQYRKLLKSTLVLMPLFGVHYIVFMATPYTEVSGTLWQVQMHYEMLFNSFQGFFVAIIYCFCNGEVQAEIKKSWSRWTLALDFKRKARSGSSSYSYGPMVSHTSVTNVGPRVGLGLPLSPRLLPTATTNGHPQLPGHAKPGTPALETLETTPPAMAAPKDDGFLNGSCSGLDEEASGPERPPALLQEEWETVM
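HEK-293-derived GP2 cells expressing PTHR1 and a GloSensor cAMP reporter, 3,000/well, plated overnight, given luciferin plus IBMX (each 0.5 mM as added) for 1 h at 37 °C, then compound for 1 h at 37 °C. Luminescence was read after 15 min at room temperature.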
GLP1R ag: qHTS of GLP-1 Receptor Agonists | Potency, µM (series often up to 45.6 µM), most hits filed as activators | 0.007% of 380,000 active | Glucagon-like peptide 1 receptor (Homo sapiens), P43220 | HEK293 GLP-1R CRE-luciferase, luminescence, 4-6 h; cells express a hypersensitive GLP-1R form
GLP-1R inv ag: qHTS of GLP-1 Receptor Inverse Agonists (Inhibition Mode). Glucagon-like peptide 1 receptor (Homo sapiens), P43220. HEK293 GLP-1R CRE-luciferase, luminescence, 24 h; GLP-1R form is constitutively active. Potency, µM (highest dose often 38.3 µM), hits mostly inhibitors. 1.6% of 410,000 active. AID 624417, 2012; further: nearly all actives have a fitted effect of over 55% in size
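Luminescence readout: a drop in cAMP-driven luciferase signal flags inverse agonism at a constitutively active GLP-1R stably expressed in HEK293. Compound exposure lasted 24 hr at 37 deg C, 5% CO2.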
A number is an active result; i = inactive; ? = inconclusive; nt = no result shown. The call rests on the fitted dose curve; in most records, active means well fitted curve in the direction sought with a large enough effect; inconclusive means small, poorly fitted or top-dose-only effect, or another doubt; inactive means no such curve, though single readings can be large; an effect the other way counts as inactive or inconclusive.

SMILES | GLP1R cytotox | PTHR1 agonist | GLP1R ag | GLP-1R inv ag
COc1ccc(Nc2nnc(SCC(=O)/C=C3/N(C)c4ccccc4C3(C)C)s2)cc1 | i | i | i | 11.2µM
COc1cc([N+](=O)[O-])ccc1NC(=O)NN1CCN(C)CC1 | i | i | i | i
Cc1ccc(C(=O)NCC(c2ccco2)N2CCc3ccccc32)cc1 (stereo not given) | i | i | i | 10µM
O=C(/C=C/c1cccc2ccccc12)c1ccncc1 | ? | i | i | 8.91µM
CCOc1ccc(N(C)C(CNS(=O)(=O)c2ccccc2)c2ccccc2)cc1 (stereo not given) | i | i | nt | ?
O=C(NCCCN1CCOCC1)c1ccc2c(c1)N(Cc1ccc(F)cc1)CCS2 | i | i | i | 2.2µM
COc1cc([C@@H]2c3cc4c(cc3[C@@H](O[C@@H]3O[C@H]5CO[C@H](C)O[C@H]5[C@H](O)[C@@H]3O)[C@H]3COC(=O)[C@H]23)OCO4)cc(OC)c1OP(=O)(O)O | nt | nt | i | nt
Cc1nn(CCC(=O)Nc2ccc(Cl)cc2)c(C)c1S(=O)(=O)N1CCCCC1 | i | i | nt | ?
CC1CCCC(C)N1C(=O)CSc1nnc(C2CCCCC2)o1 (stereo not given) | i | i | i | 3.16µM
Cc1ccccc1OCCC(=O)Nc1ccc(S(=O)(=O)N(C)C2CCN(C)CC2)cc1 | i | i | i | ?
O=c1cnc2ccccc2n1Cc1ccc(Br)cc1 | ? | i | i | ?
CCc1ccc(NC(=O)c2ccc(F)c(S(=O)(=O)NCC3COc4ccccc4O3)c2)cc1 (stereo not given) | ? | i | i | 5µM
CCOC(=O)C1(CCCc2ccccc2)CCN(Cc2nccn2CC)CC1 | 12.6µM | i | i | 10µM
COc1ccccc1C(=O)NCC(c1ccc(N(C)C)cc1)N1CCc2ccccc21 (stereo not given) | i | i | nt | i
COc1cc(Nc2ncc3c(n2)CCN(Cc2cc(F)cc(F)c2)C3)cc(OC)c1 | i | i | nt | ?
Cc1noc(C)c1C(=O)OCC(=O)c1c[nH]c2ccccc12 | i | i | i | i
O=C(NCC(c1ccco1)N1CCc2ccccc21)c1cccc([N+](=O)[O-])c1 (stereo not given) | i | i | i | 10µM
CCc1ccc2ncc3c(-c4ccc(C)cc4)nn(CC(=O)Nc4ccc(C)cc4)c3c2c1 | i | i | nt | i
COc1ccccc1-c1noc(-c2ccc(NCc3cccnc3)c([N+](=O)[O-])c2)n1 | i | i | nt | i
CC(C)(C)OC(=O)N1CCC(c2c(C(=O)NCCCN3CCc4ccccc4C3)cnn2-c2ccccc2)CC1 | i | i | nt | i
CC1CC(C)CN(CCCNC(=O)c2cc3c(s2)-c2ccccc2OC3)C1 (stereo not given) | i | ? | i | ?
COc1ccc(-c2cc(C(=O)Oc3ccc(C#N)cc3)no2)cc1 | i | i | nt | i
O=C(CSCc1ccc(F)cc1)N1CCc2c([nH]c3ccccc23)C1c1ccc(Cl)cc1 (stereo not given) | i | i | nt | ?
COc1ccccc1NC(=S)NC1CCCCCCCCCCC1 | 0.5µM | i | i | ?
CN(CC(=O)NC(=O)NCc1ccccc1)CC(=O)Nc1ccc(Cl)c(C(F)(F)F)c1 | i | i | i | 7.94µM
SMILES | GLP1R cytotox | PTHR1 agonist | GLP1R ag | GLP-1R inv ag
COc1ccccc1CNC(=O)Cn1c(-c2cccs2)cc2cc(F)ccc21 | i | 50µM | nt | i
CCN(CC)CCN1C(=O)c2ccccc2NC1c1ccc(Br)cc1 (stereo not given) | i | i | i | 10µM
CSc1nc(-c2ccccc2)nc(N2CCN(C)CC2)c1C(C)=O | i | i | i | 3.16µM
S=C(Nc1ccc(Cl)cc1)NC1CC2CCCC(C1)N2C1CCCC1 (stereo not given) | ? | ? | i | 8.9µM
CC(=O)c1ccc(NC(=O)CSC2=Nc3ccccc3N=C(c3ccc(F)cc3)C2)cc1 | i | i | i | i
Cc1cc(C)c(S(=O)(=O)NCC(c2ccco2)N2CCN(c3ccccc3)CC2)c(C)c1 (stereo not given) | i | i | nt | i
Cc1ccc(CNC(=O)c2c(-c3ccccc3)sc3ccccc23)o1 | i | i | i | 5µM
COc1ccc(-n2ncc3c(NC4CCCC4)ncnc32)cc1 | i | i | nt | 7.9µM
COc1ccccc1OCc1ccc(C(=O)c2ccccc2)cc1 | i | i | i | ?
CCc1ccc(NC(=O)c2cc(=O)c3ccc(C)c(C)c3o2)cc1 | i | i | nt | ?
COc1ccccc1NS(=O)(=O)c1cccc(NC(=O)Nc2ccccc2)c1 | ? | i | i | 5.6µM
CCOc1cc(N2CCOCC2)c(OCC)cc1NC(=O)CC12CC3CC(CC(C3)C1)C2 | i | i | i | 1µM
COC(=O)c1ccc(/C=C2/SC(=S)N(CCCC(=O)Nc3ccc(O)cc3)C2=O)cc1 | ? | i | i | 7.9µM
CC(C)c1ccc(NC(=O)c2cc(S(=O)(=O)NCCC3=CCCCC3)ccc2F)cc1 | i | i | nt | ?
NC(Cc1ccc(C(F)(F)F)cc1)c1csc(NC(=O)Nc2ccccc2Cc2ccccc2)n1 (stereo not given) | ? | i | i | ?
CC1CCCCC1NCC#CCOc1ccc(Cl)cc1 (stereo not given) | i | i | i | 11µM
CC(C)c1ccc(Nc2c(-c3ccc(N4CCOCC4)cc3)nc3ncccn23)cc1 | i | ? | nt | i
CCCc1ccc(C(=O)NNC(=O)c2ccc(Cl)cc2)cc1 | i | i | i | i
CC(C)(Oc1ccc(Cl)cc1)C(=O)NC1CCN(Cc2ccccc2)CC1 | i | i | i | 8.9µM
COc1ccc(S(=O)(=O)N=Nc2c(O)[nH]c3ccccc23)cc1 | i | i | i | i
O=C(Nc1cccc(C(F)(F)F)c1)c1cccnc1N1CCCC1 | i | i | i | 11µM
O=C(Nc1ccc(Nc2ccncc2)cc1)c1ccc([N+](=O)[O-])cc1 | ? | i | i | 10µM
CC(C)c1ccc(-c2nn(-c3ccccc3)cc2C2C(C#N)=C(N)OC3=C2C(=O)CC(C)(C)C3)cc1 (stereo not given) | i | i | i | 13µM
Cc1ccc(CNC(=O)CNC(=S)N(Cc2ccccc2)Cc2ccccc2F)cc1 | i | i | i | 10µM
Cc1ccc(-n2ncc3c(NC4CCCC4)ncnc32)cc1 | i | i | nt | ?
SMILES | GLP1R cytotox | PTHR1 agonist | GLP1R ag | GLP-1R inv ag
O=C(OCC(=O)N(CCc1ccccc1)Cc1ccccc1)c1ccccc1NCCO | i | i | i | 10µM
Cc1cccc(OCc2nc(C#N)c(NCc3ccc4c(c3)OCO4)o2)c1 | i | i | i | 11µM
CCOc1cccc2sc(N3CCN(C(=O)c4ccc5c(c4)CCCC5)CC3)nc12 | i | i | nt | i
CCN(C(=O)c1nn(-c2ccc(OC)c(Cl)c2)c(=O)c2c1c1ccccc1n2C)c1cc(OC)ccc1OC | i | i | nt | i
COc1ccc2c(c1)c1c(c(=O)n(-c3ccccc3C)c(=O)n1CC(=O)N1CCCC1)n2C | i | i | i | i
CCOC(=O)c1scc(-c2ccccc2)c1S(=O)(=O)N1CCN(c2ccccc2OC)CC1 | i | i | nt | ?
